This is an account of results in PubChem BioAssay (Tox21).

Experiment [1] can be described thus: qHTS RealTime-Glo MT Cell Viability Assay in HEK293 cells - 32 hour (AID 1224868). Further: top concentration of the series differs between compounds; nearly all actives have a fitted effect of over 50% in size. An outline of the steps:
(§1)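 Cells + reagent dispensed (600 cells/well, HEK293) → 5 h at 37 C/5% CO2 → 23 nL compound in DMSO pinned → 40 h at 37 C → luminescence read at 0, 8, 16, 24, 32, 40 h.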
In general terms: Quantitative high-throughput screening tests each substance at several concentrations.

A short description of experiment [2]: A CellTox Green Cytotoxicity Assay to monitor cytotoxicity in HEK293 cells - 0 hour (AID 1224869). Further: nearly all actives have a fitted effect of over 50% in size. A digest of the protocol: (§2)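 HEK293 cells, 600/well, were preincubated 5 hours and then exposed to compounds at 37 C for up to 40 hours. A cell-impermeant cyanine dye staining dead-cell DNA was read by fluorescence at 0, 8, 16, 24, 32 and 40 h time points.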
Experiment [3] is described as follows: qHTS RealTime-Glo MT Cell Viability Assay in HepG2 cells - 40 hour (AID 1224870). Further: nearly all actives have a fitted effect of over 50% in size. An outline of the steps: (§3)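 Real-time viability: cells seeded at 600 per well together with NanoLuc and cell-permeant prosubstrate, compounds added after 5 h incubation. Luminescence tracked at 0, 8, 16, 24, 32 and 40 h of exposure.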
Experiment [4] is described as follows: A CellTox Green Cytotoxicity Assay to monitor cytotoxicity in HEK293 cells - 40 hour (AID 1224871). Further: nearly all actives have a fitted effect of over 45% in size. A digest of the protocol: as §2
Experiment [5] is described as follows: qHTS RealTime-Glo MT Cell Viability Assay in HEK293 cells - 16 hour (AID 1224872). Further: top concentration of the series differs between compounds; nearly all actives have a fitted effect of over 50% in size. A digest of the protocol:
as §1

The nature of experiment [6]: qHTS RealTime-Glo MT Cell Viability Assay in HepG2 cells - 8 hour (AID 1224873). Further: nearly all actives have a fitted effect of over 55% in size. An outline of the steps:
as §3

Experiment [7] is described as follows: qHTS RealTime-Glo MT Cell Viability Assay in HEK293 cells - 40 hour (AID 1224874). Further: nearly all actives have a fitted effect of over 50% in size. Particulars: RealTime-Glo luminescence, active compounds read low. An outline of the steps: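 600 cells/well were plated with the nonlytic NanoLuc/prosubstrate reagent, pre-incubated 5 h, then given 23 nL of compound in DMSO. Incubation at 37 C for 40 h, with luminescence from viable-cell-reduced substrate read repeatedly from 0 h.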

Experiment [8] can be described thus: A CellTox Green Cytotoxicity Assay to monitor cytotoxicity in HEK293 cells - 24 hour (AID 1224875). Further: series mostly up to about 77 µM; nearly all actives have a fitted effect of over 45% in size. An outline of the steps: as §2
The nature of experiment [9]: A CellTox Green Cytotoxicity Assay to monitor cytotoxicity in HepG2 cells - 16 hour (AID 1224876). Further: nearly all actives have a fitted effect of over 45% in size. Further: potency means the concentration at half of the fitted maximal effect. An outline of the steps:
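HepG2 cells, 600/well, preincubated 5 h with CellTox Green dye, then exposed to Tox21 compounds in DMSO at 37 C for up to 40 h. Dead-cell DNA fluorescence read at the indicated time point.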

The nature of experiment [10]: qHTS RealTime-Glo MT Cell Viability Assay in HepG2 cells - 32 hour (AID 1224877). Further: nearly all actives have a fitted effect of over 55% in size. A digest of the protocol:
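Real-time, nonlytic viability: 600 HepG2 cells/well mixed with NanoLuc enzyme plus prosubstrate; 5 h settle, compound (DMSO) added by pintool; luminescence monitored over 40 h at 37 C.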

Unmarked numbers belong to inactive results. Records with an inconclusive call do not appear. Calls of active or inactive are those of the source. The call rests on the fitted dose curve; in most records, active means well fitted curve in the direction sought with a large enough effect in the repeat runs; inconclusive means weak or mixed curves; inactive means no such curve, though single readings can be large; an effect the other way counts as inactive or inconclusive.
On the % scale 0 is the no-effect control and ±100 the full control effect.

On to `CC(C)(C)C(=O)CC(=O)C(C)(C)C`, for which the call in experiment [1], in [2], in [3], in [5], in experiment [6] and in experiment [10] was inactive. Besides, the Potency entry in experiment [4], in experiment [8] and in experiment [9] was “inactive” throughout. The max response in [7] is -12.1%.

With `Cc1ccc2ccccc2n1`, the compound was called inactive in experiment [1], in experiment [2], in experiment [3], in experiment [5], in [6] and in experiment [10]. Also, the Potency result in experiment [4] and in [8] was “inactive” in each case. The max response in [7] is 18.8%. The Potency in experiment [9] was 138 nM (active).

Regarding `CN(C)CCc1c[nH]c2ccc(C[C@H]3COC(=O)N3)cc12`, the outcome in [1], in [2], in experiment [3], in experiment [5], in experiment [6] and in [10] was inactive. Also, the Potency entry in experiment [4], in [8] and in experiment [9] was “inactive” throughout. Further, the max response in experiment [7] was 2.27%.

With `CC(C)(C)C(=O)CCc1ccc(Cl)cc1`, the outcome in [1], in experiment [2], in [3], in experiment [5], in experiment [6] and in [10] was inactive. Moreover, the Potency entry in [4], in [8] and in experiment [9] was “inactive” each time. Also, in experiment [7], the max response was 1.49%.

`O=C[C@@H](O)[C@H](O)[C@H](O)CO`: the compound was called inactive in [1], in [2], in [3], in experiment [5], in experiment [6] and in experiment [10]. Further, the Potency result in [4], in [8] and in experiment [9] was “inactive” each time. Further, the max response in experiment [7] is -1.95%.

In the case of `Cc1ccc2cccnc2c1`, the outcome in [1], in [2], in [3], in experiment [5], in experiment [6] and in experiment [10] was inactive. The Potency entry in experiment [4], in experiment [8] and in [9] was “inactive” in each case. The max response in experiment [7] was 20.7%.

For the compound `CCc1ccc(CC)cc1`, the compound was classed as inactive in experiment [1], in experiment [2], in experiment [3], in [5], in experiment [6] and in experiment [10]. Also, the Potency result in [4], in experiment [8] and in experiment [9] was “inactive” in each case. In [7], the max response is 4.78%.

In the case of `C/C=C/C(=O)CCCC`, the outcome in [1], in experiment [2], in experiment [3], in [5], in experiment [6] and in experiment [10] was inactive. The Potency entry in experiment [4], in experiment [8] and in [9] was “inactive” each time. Moreover, in [7], the max response is 0.74%.

In the case of `CC(=O)OC/C=C(/C)CCC=C(C)C`, the outcome in experiment [1], in experiment [2], in experiment [3], in [5], in experiment [6] and in experiment [10] was inactive. In addition, the Potency result in [4], in experiment [8] and in experiment [9] was “inactive” each time. In experiment [7], the max response is -1.6%.

Turning to `CN1CCN(C(=O)C2CCCCC2)CC1`, the compound was classed as inactive in [1], in experiment [2], in experiment [3], in experiment [5], in experiment [6] and in experiment [10]. Further, the Potency result in experiment [4], in [8] and in experiment [9] was “inactive” in each case. Further, the max response in [7] is 0.482%.

Turning to `C=C(C)C(=O)OCCCC`, the outcome in experiment [1], in experiment [2], in experiment [3], in [5], in [6] and in experiment [10] was inactive. In addition, the Potency result in [4], in [8] and in experiment [9] was “inactive” throughout. Also, the max response in experiment [7] was 11.4%.

For the compound `O=C(O)/C=C(\CC(=O)O)C(=O)O`, the outcome in [1], in experiment [2], in experiment [3], in experiment [5], in [6] and in experiment [10] was inactive. Further, the Potency entry in experiment [4], in [8] and in experiment [9] was “inactive” in each case. The max response in experiment [7] was 4.26%.

For `O=c1c(O)c(O)c1=O`, the outcome in experiment [1], in experiment [2], in experiment [3], in experiment [5], in [6] and in [10] was inactive. Further, the Potency entry in experiment [4], in experiment [8] and in experiment [9] was “inactive” in each case. Also, the max response in [7] was -0.875%.

As to `Cc1ccc(Br)cc1`, the compound was classed as inactive in [1], in [2], in experiment [3], in experiment [5], in [6] and in [10]. For the same compound, the Potency entry in experiment [4], in experiment [8] and in experiment [9] was “inactive” in each case. In addition, the max response in experiment [7] was 0.938%.

For `CCCCCCCCCCCCCCCC(=O)OC`, the activity change, negative = cytotoxic was -0.272% [at 15.8 µM] in experiment [1], 16.9% [at 15.8 µM] in [3] and 6.89% [at 15.8 µM] in experiment [10]. For the same compound, in experiment [2], the cytotoxicity was -0.154% [at 15.8 µM]. Besides, the figures for the cytotoxicity increase in experiment [4] and in [9] were -6.02% [at 15.8 µM] and -17.1% [at 15.8 µM], respectively. Further, the activity change, negative = cytotoxicity in experiment [5] is -4.38% [at 15.8 µM]. In addition, the viability change, negative = cytotoxic in experiment [6] is -11% [at 15.8 µM]. Also, the max response in experiment [7] was -0.62%. Besides, the activity change in [8] was -1.12% [at 15.8 µM, active compounds read high].

In the case of `C=CCCCCCCCCOC(C)=O`, the compound was classed as inactive in [1], in [2], in experiment [3], in experiment [5], in [6] and in experiment [10]. Moreover, the Potency result in [4], in experiment [8] and in experiment [9] was “inactive” throughout. The max response in [7] was 0.238%.

As to `COc1ccccc1N1CCN(CC(O)COc2cc(OC)c(OC)c(OC)c2)CC1` (stereo not given), the result in [1], in [2], in experiment [3], in experiment [5], in [6] and in experiment [10] was inactive. Also, the Potency result in [4], in experiment [8] and in [9] was “inactive” throughout. The max response in experiment [7] was 4.13%.

With `NC(=O)CC[C@@H](N)C(=O)O`, the compound was called inactive in [1], in experiment [2], in experiment [3], in experiment [5], in experiment [6] and in [10]. The Potency result in experiment [4], in [8] and in experiment [9] was “inactive” throughout. Further, the max response in experiment [7] is 8.04%.

As to `N#Cc1ccccc1C#N`, the result in experiment [1], in experiment [2], in experiment [3], in experiment [5], in experiment [6] and in [10] was inactive. Further, the Potency result in experiment [4], in experiment [8] and in experiment [9] was “inactive” each time. Besides, the max response in experiment [7] was 4.47%.

On to `CCCC(=O)CC`, for which the compound was classed as inactive in [1], in experiment [2], in [3], in experiment [5], in experiment [6] and in experiment [10]. For the same compound, the Potency entry in [4], in experiment [8] and in experiment [9] was “inactive” each time. Moreover, in [7], the max response is 11.6%.

With `CN(C)c1cc(NC(=O)CNC(C)(C)C)c(O)c2c1C[C@H]1C[C@H]3[C@H](N(C)C)C(=O)C(C(N)=O)=C(O)[C@@]3(O)C(=O)C1=C2O`, the compound was called inactive in experiment [1], in experiment [2], in experiment [3], in experiment [5], in experiment [6] and in experiment [10]. Moreover, the Potency result in experiment [4], in experiment [8] and in [9] was “inactive” each time. In [7], the max response was 2.22%.

Regarding `CC(=O)/C=C/C=C1/C2CCC(C2)C1(C)C` (stereo not given), the result in experiment [1], in experiment [2], in [3], in experiment [5], in [6] and in experiment [10] was inactive. Besides, the Potency entry in experiment [4], in experiment [8] and in [9] was “inactive” in each case. In [7], the max response is -0.661%.

On to `O=S(=O)(O)CC(O)CCl` (stereo not given), for which the call in experiment [1], in experiment [2], in experiment [3], in experiment [5], in experiment [6] and in experiment [10] was inactive. The Potency result in experiment [4], in experiment [8] and in experiment [9] was “inactive” each time. Moreover, in [7], the max response was 5.44%.
